# Test results reported in article PMC8384837, “Expanding the binding specificity for RNA recognition by a PUF domain”.
# Positions count from the first letter of the chain named.
# Experiments:
# Test in all cases: yeast three-hybrid, YBZ-1, SC-Leu-His + 0.5 mM 3-AT, 4 days
# Details in all cases: tags: N-Gal4 AD-HA kept; label: inside an RPR1-promoter hybrid RNA with tandem MS2 sites; ssRNA
# PUM1 PUF domain R5-KRL = PUM1 PUF domain R5-KRL (Homo sapiens, UniProt Q14671 828-1176, C1007K;Q1011L)
# Summary of the method: (§1)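 The interaction score is the log change in how often each variant appears, from input to selection. Frequencies came from PCR-amplified, Illumina-sequenced repeat regions of Pumilio-1 PUF domain libraries grown in strain YBZ-1 (LexA–MS2 coat fusion, HIS3 reporter) alongside matching RNA elements. Input plates were SC-Leu and selection plates were SC-Leu-His + 0.5 mM 3-AT, each for four days, and the log2 calculation used a pseudocount of 1 where a variant was absent.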
# PUM1 PUF domain R7-RPM = PUM1 PUF domain R7-RPM (Homo sapiens, UniProt Q14671 828-1176, S1079R;N1080P;E1083M)
# Summary of the method: as §1
# PUM1 PUF domain R7-RRE = PUM1 PUF domain R7-RRE (Homo sapiens, UniProt Q14671 828-1176, S1079R;N1080R)
# Summary of the method: as §1
# PUM1 PUF domain R6-VYC = target: T1, PUM1 PUF domain R6-VYC (Homo sapiens, UniProt Q14671 828-1176, N1043V;Q1047C)
# T1 sequence: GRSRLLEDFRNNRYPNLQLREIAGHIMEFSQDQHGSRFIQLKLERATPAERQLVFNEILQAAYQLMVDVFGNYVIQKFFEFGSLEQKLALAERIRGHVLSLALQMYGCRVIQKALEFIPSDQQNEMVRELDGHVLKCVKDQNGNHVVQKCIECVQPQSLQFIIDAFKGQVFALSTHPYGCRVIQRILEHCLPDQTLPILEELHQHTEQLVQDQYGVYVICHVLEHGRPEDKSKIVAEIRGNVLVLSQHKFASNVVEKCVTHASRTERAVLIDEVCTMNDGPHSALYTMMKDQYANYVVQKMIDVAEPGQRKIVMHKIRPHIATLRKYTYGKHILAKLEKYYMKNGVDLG
# Summary of the method: as §1
# PUM1 PUF domain R4-GHP = PUM1 PUF domain R4-GHP (Homo sapiens, UniProt Q14671 828-1176, N971G;Q975P)
# Summary of the method: as §1
# PUM1 PUF domain R4-PYV = PUM1 PUF domain R4-PYV (Homo sapiens, UniProt Q14671 828-1176, N971P;H972Y;Q975V)
# Summary of the method: as §1
# PUM1 PUF domain R5-RMS = PUM1 PUF domain R5-RMS (Homo sapiens, UniProt Q14671 828-1176, C1007R;R1008M;Q1011S)
# Summary of the method: as §1
# PUM1 PUF domain R5-HFF = PUM1 PUF domain R5-HFF (Homo sapiens, UniProt Q14671 828-1176, C1007H;R1008F;Q1011F)
# Summary of the method: as §1
# PUM1 PUF domain R5-QGC = PUM1 PUF domain R5-QGC (Homo sapiens, UniProt Q14671 828-1176, C1007Q;R1008G;Q1011C)
# Summary of the method: as §1
# PUM1 PUF domain R5-KDR = PUM1 PUF domain R5-KDR (Homo sapiens, UniProt Q14671 828-1176, C1007K;R1008D;Q1011R)
# Summary of the method: as §1
# PUM1 PUF domain R8-RYG = PUM1 PUF domain R8-RYG (Homo sapiens, UniProt Q14671 828-1176, N1122R;Q1126G)
# Summary of the method: as §1
# PUM1 PUF domain R8-RFQ = PUM1 PUF domain R8-RFQ (Homo sapiens, UniProt Q14671 828-1176, N1122R;Y1123F)
# Summary of the method: as §1
# PUM1 PUF domain R4-NRA = PUM1 PUF domain R4-NRA (Homo sapiens, UniProt Q14671 828-1176, H972R;Q975A)
# Summary of the method: as §1
# PUM1 PUF domain R4-EHF = PUM1 PUF domain R4-EHF (Homo sapiens, UniProt Q14671 828-1176, N971E;Q975F)
# Summary of the method: as §1
# PUM1 PUF domain R5-KRR = PUM1 PUF domain R5-KRR (Homo sapiens, UniProt Q14671 828-1176, C1007K;Q1011R)
# Summary of the method: as §1
# PUM1 PUF domain R5-RMD = PUM1 PUF domain R5-RMD (Homo sapiens, UniProt Q14671 828-1176, C1007R;R1008M;Q1011D)
# Summary of the method: as §1
# PUM1 PUF domain R3-IWL = PUM1 PUF domain R3-IWL (Homo sapiens, UniProt Q14671 828-1176, C935I;R936W;Q939L)
# Summary of the method: as §1
# PUM1 PUF domain R3-SSE = PUM1 PUF domain R3-SSE (Homo sapiens, UniProt Q14671 828-1176, C935S;R936S;Q939E)
# Summary of the method: as §1
# PUM1 PUF domain R3-DYA = PUM1 PUF domain R3-DYA (Homo sapiens, UniProt Q14671 828-1176, C935D;R936Y;Q939A)
# Summary of the method: as §1
# PUM1 PUF domain R6-DFQ = target: T2, PUM1 PUF domain R6-DFQ (Homo sapiens, UniProt Q14671 828-1176, N1043D;Y1044F)
# T2 sequence: T1 sequence with V216D, Y217F, C220Q
# Summary of the method: as §1
sequence,measurement,setting,value
GGCUAGAACUAGUGGAUCCCCCGGCGCCCGGCGGCUCGAGCCCGGGUAAGUGUGAAUAGUCUGCAUGCCGCCGGGCGCCAUGCCUGCAGGUCGACUCUAGAAAACAUG,binding signal,PUM1 PUF domain R5-KRL,0.47 log2 enrichment (interaction score)
GGCUAGAACUAGUGGAUCCCCCGGCGCCCGGCGGCUCGAGCCCGGGUAAGUCUAAAUAGUCUGCAUGCCGCCGGGCGCCAUGCCUGCAGGUCGACUCUAGAAAACAUG,binding signal,PUM1 PUF domain R7-RPM,0.93 log2 enrichment (interaction score)
same,binding signal,PUM1 PUF domain R7-RRE,3.75 log2 enrichment (interaction score)
GGCUAGAACUAGUGGAUCCCCCGGCGCCCGGCGGCUCGAGCCCGGGUAAGUGAAAAUAGUCUGCAUGCCGCCGGGCGCCAUGCCUGCAGGUCGACUCUAGAAAACAUG,binding signal,PUM1 PUF domain R6-VYC,6.26 log2 enrichment (interaction score)
GGCUAGAACUAGUGGAUCCCCCGGCGCCCGGCGGCUCGAGCCCGGGUAAGUGUACAUAGUCUGCAUGCCGCCGGGCGCCAUGCCUGCAGGUCGACUCUAGAAAACAUG,binding signal,PUM1 PUF domain R4-GHP,5.4 log2 enrichment (interaction score)
same,binding signal,PUM1 PUF domain R4-PYV,6.43 log2 enrichment (interaction score)
GGCUAGAACUAGUGGAUCCCCCGGCGCCCGGCGGCUCGAGCCCGGGUAAGUGUUAAUAGUCUGCAUGCCGCCGGGCGCCAUGCCUGCAGGUCGACUCUAGAAAACAUG,binding signal,PUM1 PUF domain R5-RMS,2.79 log2 enrichment (interaction score)
same,binding signal,PUM1 PUF domain R5-HFF,3.86 log2 enrichment (interaction score)
same,binding signal,PUM1 PUF domain R5-QGC,2.19 log2 enrichment (interaction score)
same,binding signal,PUM1 PUF domain R5-KDR,2.77 log2 enrichment (interaction score)
same,binding signal,PUM1 PUF domain R5-KRL,3 log2 enrichment (interaction score)
GGCUAGAACUAGUGGAUCCCCCGGCGCCCGGCGGCUCGAGCCCGGGUAAGCGUAAAUAGUCUGCAUGCCGCCGGGCGCCAUGCCUGCAGGUCGACUCUAGAAAACAUG,binding signal,PUM1 PUF domain R8-RYG,5.66 log2 enrichment (interaction score)
same,binding signal,PUM1 PUF domain R8-RFQ,5.63 log2 enrichment (interaction score)
GGCUAGAACUAGUGGAUCCCCCGGCGCCCGGCGGCUCGAGCCCGGGUAAGUGUAUAUAGUCUGCAUGCCGCCGGGCGCCAUGCCUGCAGGUCGACUCUAGAAAACAUG,binding signal,PUM1 PUF domain R4-NRA,2.48 log2 enrichment (interaction score)
same,binding signal,PUM1 PUF domain R4-PYV,7.86 log2 enrichment (interaction score)
same,binding signal,PUM1 PUF domain R4-EHF,5.95 log2 enrichment (interaction score)
GGCUAGAACUAGUGGAUCCCCCGGCGCCCGGCGGCUCGAGCCCGGGUAAGUGUCAAUAGUCUGCAUGCCGCCGGGCGCCAUGCCUGCAGGUCGACUCUAGAAAACAUG,binding signal,PUM1 PUF domain R5-KRR,3.6 log2 enrichment (interaction score)
same,binding signal,PUM1 PUF domain R5-RMS,3.6 log2 enrichment (interaction score)
same,binding signal,PUM1 PUF domain R5-KDR,4.77 log2 enrichment (interaction score)
same,binding signal,PUM1 PUF domain R5-KRL,3.16 log2 enrichment (interaction score)
same,binding signal,PUM1 PUF domain R5-RMD,4.23 log2 enrichment (interaction score)
GGCUAGAACUAGUGGAUCCCCCGGCGCCCGGCGGCUCGAGCCCGGGUAAGGGUAAAUAGUCUGCAUGCCGCCGGGCGCCAUGCCUGCAGGUCGACUCUAGAAAACAUG,binding signal,PUM1 PUF domain R8-RFQ,2.44 log2 enrichment (interaction score)
GGCUAGAACUAGUGGAUCCCCCGGCGCCCGGCGGCUCGAGCCCGGGUAAGUUUAAAUAGUCUGCAUGCCGCCGGGCGCCAUGCCUGCAGGUCGACUCUAGAAAACAUG,binding signal,PUM1 PUF domain R7-RPM,3.18 log2 enrichment (interaction score)
GGCUAGAACUAGUGGAUCCCCCGGCGCCCGGCGGCUCGAGCCCGGGUAAGUGUAAAUAGUCUGCAUGCCGCCGGGCGCCAUGCCUGCAGGUCGACUCUAGAAAACAUG,binding signal,PUM1 PUF domain R3-IWL,4.86 log2 enrichment (interaction score)
same,binding signal,PUM1 PUF domain R8-RYG,5.75 log2 enrichment (interaction score)
same,binding signal,PUM1 PUF domain R4-GHP,5.41 log2 enrichment (interaction score)
same,binding signal,PUM1 PUF domain R3-SSE,0.23 log2 enrichment (interaction score)
same,binding signal,PUM1 PUF domain R8-RFQ,2.11 log2 enrichment (interaction score)
same,binding signal,PUM1 PUF domain R3-DYA,5.02 log2 enrichment (interaction score)
same,binding signal,PUM1 PUF domain R4-PYV,5.22 log2 enrichment (interaction score)
same,binding signal,PUM1 PUF domain R5-KRL,1.09 log2 enrichment (interaction score)
same,binding signal,PUM1 PUF domain R6-DFQ,8.15 log2 enrichment (interaction score)
GGCUAGAACUAGUGGAUCCCCCGGCGCCCGGCGGCUCGAGCCCGGGUAAGUGUAAGUAGUCUGCAUGCCGCCGGGCGCCAUGCCUGCAGGUCGACUCUAGAAAACAUG,binding signal,PUM1 PUF domain R3-IWL,2.77 log2 enrichment (interaction score)
same,binding signal,PUM1 PUF domain R3-SSE,6.26 log2 enrichment (interaction score)
same,binding signal,PUM1 PUF domain R3-DYA,1.16 log2 enrichment (interaction score)
